Screening data (PubChem)
Most compounds without a hit are left out; they make up all but 2.8% or so of the library.
LGR2 antag: inhibitors of bursicon-induced Drosophila LGR2 receptor cAMP signaling | HEK293 LGR2, CRE-luciferase, bursicon-stimulated, 4 h | inhibition, % at 9.99 µM | 380,000 tested, 0.35% active;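 active means drop in luminescence signal, shown as inhibition above about 50% in the replicate tests, limit read from the data, passing the limit was not always enough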;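 further: agonist challenge used bursicon conditioned medium at about half maximal strength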
TWEAK-Fn14 inh: blocks TWEAK-Fn14 interaction in a reporter cell assay. TWEAK-stimulated Fn14 reporter cells, luciferase luminescence, 8 h. inhibition, % at 10 µM. 360,000 tested, 2% active. AID 1159606; in the data active means inhibition above about 50%
EWS-Fli inh: blocks EWS/Fli oncoprotein-driven transcription; 350,000 tested, 0.67% active; inhibition, % at 12.6 µM; A673 NR0B1-luciferase reporter, viability-normalised;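 active means mean inhibition of at least 50% after viability correction, with every replicate also passing that limit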;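 further: firefly luciferase signal divided by Alamar Blue viability fluorescence both relative to DMSO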
TROY signal inh: inhibitors of TROY-dependent NF-kB signaling. Q293 LMP1-TROYcd NF-kB luciferase reporter, 4 h. 360,000 tested, 0.98% active. inhibition, % at 10 µM;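 active means compounds whose plate-normalised and pattern-corrected inhibition of the luciferase reporter signal at the single screening dose is 50% or more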
PAX8 inh HTS: lowers PAX8-driven luciferase in RMG-I cells; inhibition, % at 12.6 µM; 360,000 tested, 1.2% active; RMG-I TPO-luciferase reporter, SteadyGlo, 24 h;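 active means mean replicate inhibition at least 60% with every replicate also reaching 60%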;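 further: luciferase light reporting Pax8 driven TPO promoter activity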
Hits are given with their value; – = inactive; ? = inconclusive; · = no result shown; ! = not active in a repeat.

SMILES	LGR2 antag	TWEAK-Fn14 inh	EWS-Fli inh	TROY signal inh	PAX8 inh HTS
Cc1ccc(NC(=O)c2ccccc2NS(=O)(=O)c2ccc(F)cc2)cc1S(=O)(=O)N1CCCCC1	?	72.2	–	60.3	–
COc1ccccc1S(=O)(=O)N1CC[C@@H]2[C@H]1c1cc(-c3ccccc3)ccc1N(C)[C@H]2CO	–	·	–	·	–
CCCc1c(-c2ccc(O)cc2)nn(-c2ccc(O)cc2)c1-c1ccc(O)cc1	·	–	·	75	·
Cc1noc(C)c1S(=O)(=O)Nc1ccc2c(c1)CC(=O)N([C@@H](C)CO)C[C@@H](C)[C@@H](CN(C)S(C)(=O)=O)O2	–	·	–	·	–
O=C(CCC(=O)N1CCOc2ccccc21)NC1CCCCCC1	–	–	–	–	–
CCCCN(C)c1c(C)nc2ccc(C(=O)N(CC)CCN(C)C)cn12	–	–	–	–	82
C[C@]12CCC3C(CC[C@H]4CC(O)CC[C@]34C)C1CC/C2=N/O (stereo not given in full)	–	–	–	–	–
COc1ccc(/C=C/C(=O)OCC(=O)Nc2ccc(C)cc2)cc1S(=O)(=O)N1CCOCC1	–	–	–	–	76.3
CO[C@H]1CN(C)C(=O)c2cc(NC(=O)Nc3ccccc3)ccc2OC[C@H](C)N(C(C)=O)C[C@@H]1C	–	·	–	·	·
CCCCn1c2ccccc2c2nnc(SCC(=O)NC3=NN=C(c4ccccc4)CS3)nc21	–	·	–	·	77
C[C@@H]1CN([C@@H](C)CO)C(=O)c2cc(NS(=O)(=O)c3ccc(F)cc3)ccc2O[C@@H](C)CCCCO[C@@H]1CN(C)C	–	·	–	·	–
C[C@H](CO)N1C[C@H](C)[C@H](CN(C)C(=O)c2cccc(F)c2)Oc2cc(-c3cncnc3)ccc2S1(=O)=O	–	·	–	·	–
Cc1cc(C)c2ccc(N)nc2c1O	·	68.8	·	–	–
C/C(=C\c1ccc(Br)cc1)C(=O)c1c(C)cc(C)[nH]c1=O	–	52.0	–	–	–
O=[N+]([O-])c1cccc(Cl)c1CSc1ccccn1	–	–	–	–	–
CCN1[C@@H]2c3ccc(-c4cccnc4)c(=O)n3C[C@H]1[C@H](CO)[C@H]2C(=O)NC1CCCCC1	–	·	–	·	–
Nc1ncnc(NCc2ccc(F)cc2)c1[N+](=O)[O-]	–	60	–	–	–
O=C(C[C@@H]1C[C@H]2c3cc(NC(=O)c4ccc5c(c4)OCO5)ccc3O[C@H]2[C@@H](CO)O1)NCc1ccc(Oc2ccccc2)cc1	52.5	·	–	·	–
COc1ccc(NS(=O)(=O)c2ccc(N/N=C(\C)c3ccncc3)c([N+](=O)[O-])c2)cc1	–	74	–	–	–
C[C@H]1CN([C@@H](C)CO)C(=O)c2cc(NS(=O)(=O)c3ccc(F)cc3)ccc2O[C@H]1CN(C)S(=O)(=O)c1ccc(Cl)cc1	–	·	–	·	·
C[C@@H]1CN([C@@H](C)CO)C(=O)Cc2cc(NC(=O)CCCCCC(=O)Nc3ccccc3N)ccc2O[C@@H]1CN(C)CC1CC1	–	·	–	·	–
C[C@H]1CN([C@@H](C)CO)C(=O)Cc2cc(NC(=O)C3CCCCC3)ccc2O[C@H]1CN(C)C(=O)Nc1cccc2ccccc12	–	·	–	·	·
O=C(CCl)N(Cc1cc(=O)[nH]c2ccccc12)c1ccccc1	–	81.5	–	–	–
O=C(Nc1ccc2c(c1)OCCO2)C(c1cc2ccccc2o1)N1CCC(Cc2ccccc2)CC1 (stereo not given)	–	89.5	–	85.1	–
Cc1ccc(-c2nc(-c3ccncc3)no2)cc1	–	–	–	–	–
SMILES	LGR2 antag	TWEAK-Fn14 inh	EWS-Fli inh	TROY signal inh	PAX8 inh HTS
COc1cccc(/C=C(\C#N)c2nc3ccccc3[nH]2)c1OCC(=O)O	–	99	–	–	–
COc1ccc2c3c([nH]c2c1)[C@H](CO)N(Cc1ccccc1F)CC31CCN(C(=O)C2CCOCC2)CC1	–	·	–	·	·
COc1ccccc1C#Cc1ccc([C@@H]2[C@H]3CN(C(=O)C4CC4)CCCCN3[C@H]2CO)cc1	·	·	–	·	–
COc1ccc2c3c([nH]c2c1)[C@@H](CO)N(C(=O)C1CCCC1)CC31CCN(C(=O)c2ccncc2)CC1	–	·	–	·	–
Cc1ccccc1NNC(=O)C(=O)NNc1ccccc1C	–	–	–	–	–
C[C@H]1CN([C@@H](C)CO)C(=O)c2cccc(NC(=O)Nc3ccccc3)c2O[C@@H]1CN(C)C(=O)NC1CCCCC1	–	·	–	·	–
COC(=O)c1cc(OC)c(OC)cc1NC(=S)NC(=O)c1ccco1	–	74	–	–	–
O=c1c(Br)ccc(Br)cc1Br	–	104	–	–	118
Cc1cnc(NC(=O)COc2ccccc2Cl)s1	91	96	·	59	·
COc1ccccc1N(C)S(=O)(=O)c1ccc(C(=O)Nc2ccc3nc(C)sc3c2)cc1	–	–	·	50	–
CCN(CC)CCNC(=O)c1cc(-c2cccnc2)nc2ccc(S(=O)(=O)N3CCC(C)CC3)cc12	–	–	63.1	–	–
COc1cc(OC)c2c(-c3cccc(/C=C/c4ccc(F)cc4)c3)cc(=O)oc2c1	–	–	–	–	–
CC1=C(CO)C(=O)OC([C@@H](C)C2CC[C@H]3C4C[C@H]5O[C@]56[C@@H](O)C=CC(=O)[C@]6(C)C4CC[C@]23C)C1 (stereo not given in full)	·	103	64	–	·
O=C(C[C@H]1CC[C@H]2[C@@H](COC[C@H](O)CN2Cc2cccc(F)c2)O1)NCCc1ccncc1	–	·	–	·	–
C[C@@H]1CCCCO[C@H](CN(C)C(=O)Nc2cccc3ccccc23)[C@H](C)CN([C@@H](C)CO)C(=O)c2cc(NS(=O)(=O)c3ccc(Cl)cc3)ccc2O1	–	·	–	·	76
COc1cc(NC(=O)c2cnc(N)o2)cc(C(=O)Nc2cccc(C(F)(F)F)c2)c1	–	57.1!	–	–	–
O=C(N[C@H]1CC[C@H](CCNS(=O)(=O)c2ccccc2)O[C@@H]1CO)c1cnccn1	–	·	–	·	–
COCC(=O)Nc1ccc2c(c1)OC[C@@H](C)N(C(=O)c1ccccn1)C[C@H](C)[C@@H](OC)CN(C)C2=O	–	·	–	·	–
CC(C)NC(=O)Nc1cccc2c1O[C@H](CN(C)C(=O)Nc1ccc(F)cc1)[C@@H](C)CN([C@H](C)CO)C2=O	–	·	–	·	–
COc1ccc(-c2csc3nc(-c4cccnc4)nc(Cl)c23)cc1OC	–	53.1	–	–	–
COc1ccc(C(=O)c2[nH]c(N)c(C(=O)NCCc3c[nH]c4ccccc34)c2-c2ccccc2C(F)(F)F)cc1	–	·	–	·	–
COc1ccc(NC(=O)Nc2ccc3c(c2)C(=O)N([C@@H](C)CO)C[C@@H](C)[C@@H](CN(C)Cc2ccc(Cl)c(Cl)c2)OCCCC[C@@H](C)O3)cc1	–	·	–	·	75
CNC[C@@H]1Oc2ccc(NC(=O)Cn3cnnn3)cc2CC(=O)N([C@H](C)CO)C[C@@H]1C	–	·	–	·	–
COc1ccc(-c2nc(-c3cccc(C)c3)no2)cc1OC	·	–	–	–	·
C[C@@H]1CN([C@H](C)CO)C(=O)CCCn2nncc2CO[C@@H]1CN(C)Cc1ccc(O)cc1	–	·	–	·	·
CCN(CC)c1ccc(/C=N/NC(=O)c2ccco2)c(O)c1	–	–	–	–	–
C[C@H]1CN([C@@H](C)CO)S(=O)(=O)c2ccc(-c3ccccc3)cc2O[C@H]1CN(C)C(=O)Nc1ccccc1F	–	·	–	·	·
CN(C)C(=O)C[C@H]1CC[C@H]2[C@H](COc3ccc(NC(=O)C4CCCCC4)cc3C(=O)N2C)O1	–	·	–	·	–
CC(=O)N(C)C[C@@H]1Oc2ncc(C#CC3(O)CCCC3)cc2C(=O)N([C@@H](C)CO)C[C@H]1C	–	·	–	·	·
